# Results as given in the supplement of paper PMC5662767.
# Test system: Drosophila S2 cl14 SmoIP sensor cells
# Test: normalized SmoIP GFP fluorescence (untreated unstimulated = 0%, untreated Hh-stimulated = 100%); higher = more Smo activation sensor fluorescence
# Conditions: stimulation: mock conditioned medium (-Hh); compound concentration: 2 uM; 24 h
# 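Further: flow cytometry read-out as median GFP intensity of gated cells, compounds added 30 min before Hh-conditioned or mock medium, mock-treated cells serving as unstimulated baseline.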
row,Structure (SMILES),normalized SmoIP GFP fluorescence
1,CC(=O)/N=c1/sc(S(N)(=O)=O)nn1C [methazolamide],-2.48%
2,c1ccc(-c2nn3c(c2-c2ccnc4cc(OCCN5CCOCC5)ccc24)CCC3)nc1,30.2%
3,COc1cc2ncnc(Nc3cccc(Cl)c3)c2cc1OC [ag-1478-tyrphostin-ag-1478],-12.9%
4,O=C(NCCCNc1nc(Nc2cccc(NC(=O)N3CCCC3)c2)ncc1I)c1cccs1,78.4%
5,CCc1cncnc1N1CCN(Cc2nc3ccc(C(F)(F)F)cc3[nH]2)CC1,0.966%
6,CC(C)(CO)c1cc2cc(NC(=O)C3(c4ccc5c(c4)OC(F)(F)O5)CC3)c(F)cc2n1C[C@@H](O)CO,-3.39%
7,COc1ccc(-c2cc3c(C)nc(N)nc3n([C@H]3CC[C@H](OCCO)CC3)c2=O)cn1,-29.5%
8,Cc1ccc(S(=O)(=O)NC(=O)NN2CC3CCCC3C2)cc1 (stereo not drawn) [gliclazide-diamicron],-13.7%
9,C[C@H](NC(=O)[C@@H](O)c1cc(F)cc(F)c1)C(=O)N[C@@H]1C(=O)N(C)c2ccccc2-c2ccccc21,9.98%
10,COc1ccc(C(=O)Nc2sc3c(c2C(N)=O)CCCC3)cc1OC,-9.85%
11,O=c1cc(-c2ccc(O)cc2)oc2cc(O)cc(O)c12 [Apigenin],-2.19%
12,C[N+]1(C)[C@@H]2C[C@@H](OC(=O)C(O)(c3cccs3)c3cccs3)C[C@H]1[C@@H]1O[C@@H]12 [Tiotropium-Bromide-hydrate],0.334%
13,C[C@@H]1CN(CC(=O)Nc2ccc3c(c2)Cc2cccc(-c4cc(=O)cc(N5CCOCC5)o4)c2S3)C[C@H](C)O1,5.98%
14,COc1cc(Nc2c(C#N)cnc3cc(OCCCN4CCN(C)CC4)c(OC)cc23)c(Cl)cc1Cl [Bosutinib],9.08%
15,COc1ccnc2[nH]cc(C(=O)C(=O)N3CCN(C(=O)c4ccccc4)C[C@H]3C)c12,15.4%
16,CC(=O)Nc1nc(C)c(-c2ccc(Cl)c(S(=O)(=O)NCCO)c2)s1,-1.13%
17,CC(C)(Cc1ccc2ccccc2c1)NC[C@@H](O)COc1cccc(Cl)c1C#N,12.8%
18,CN1[C@@H]2CC[C@H]1C[C@@H](OC(c1ccccc1)c1ccccc1)C2 [benztropine-mesylate],-0.662%
19,CCCCCCCCOc1ccccc1C(=O)Nc1ccc(C(=O)OCC[N+](C)(CC)CC)cc1 [otilonium-bromide],-1.85%

row,Structure (SMILES),normalized SmoIP GFP fluorescence
1,Cn1cc(-c2ccc3nnc(Sc4ccc5ncccc5c4)n3n2)cn1,-1.88%
2,Cc1c(C(=O)Nc2ccc(N3C[C@@H](C)O[C@@H](C)C3)nc2)cccc1-c1ccc(OC(F)(F)F)cc1,-12.2%
3,Nc1nccc2c1ncn2[C@@H]1C=C(CO)[C@@H](O)[C@H]1O [3-deazaneplanocin-a-dznep],0.702%
4,CCCS(=O)(=O)Nc1ccc(F)c(C(=O)c2c[nH]c3ncc(-c4ccc(Cl)cc4)cc23)c1F,3.72%
5,N#CCNC(=O)c1ccc(-c2ccnc(Nc3ccc(N4CCOCC4)cc3)n2)cc1,53.3%
6,CC(C)(C)c1cc(C(C)(C)C)c(NC(=O)c2c[nH]c3ccccc3c2=O)cc1O,7.39%
7,NC(=O)c1ncn([C@@H]2O[C@H](CO)[C@@H](O)[C@H]2O)c1N [Acadesine],-15.4%
8,CN1CCC(NC(=O)c2cc(-c3c(O)cc(O)cc3Oc3ccc([N+](=O)[O-])cc3)on2)CC1,4.56%
9,COc1ccc(-c2ccc3ncc4c(c3c2)n(-c2ccc(N3CCNCC3)c(C(F)(F)F)c2)c(=O)n4C)cn1,-7.6%
10,COc1ccc(CNC(=O)Nc2ncc([N+](=O)[O-])s2)cc1,-11%
11,C[S+]([O-])c1ccc(-c2nc(-c3ccc(F)cc3)c(-c3ccncc3)[nH]2)cc1 (stereo not drawn),-5.98%
12,C=C(C)[C@@H]1CC[C@]2(C(=O)O)CC[C@]3(C)[C@H](CC[C@@H]4[C@@]5(C)CC[C@H](O)C(C)(C)[C@@H]5CC[C@]43C)[C@@H]12 [betulinic-acid],-2.93%
13,Nc1ccc(-c2ccc3ncc4ccc(=O)n(-c5cccc(C(F)(F)F)c5)c4c3c2)cn1 [torin-2],-9.64%
14,NC(=O)c1cnc(N[C@@H]2CCCC[C@@H]2N)nc1Nc1cccc(-n2nccn2)c1,24.4%
15,Cc1cc(Nc2ccc(NC(=O)c3ccc(Nc4ccnc5ccccc45)cc3)cc2)nc(N)n1,-3.5%
16,CCOc1cc2ncc(C#N)c(Nc3ccc(OCc4ccccn4)c(Cl)c3)c2cc1NC(=O)/C=C/CN(C)C [Neratinib(HKI-272)],-15.6%
17,CC(C)CN(C[C@@H](O)[C@H](Cc1ccccc1)NC(=O)O[C@H]1CO[C@H]2OCC[C@H]21)S(=O)(=O)c1ccc(N)cc1 [Darunavir-Ethanolate(Prezista)],-5.54%
18,CC(=O)OCC[N+](C)(C)C [Acetylcholine-chloride],-16.8%
19,CO[C@H]1C[C@@H]2CC[C@@H](C)[C@@](O)(O2)C(=O)C(=O)N2CCCC[C@H]2C(=O)O[C@H]([C@H](C)C[C@@H]2CC[C@@H](O)[C@H](OC)C2)CC(=O)[C@H](C)/C=C(\C)[C@@H](O)[C@@H](OC)C(=O)[C@H](C)C[C@H](C)/C=C/C=C/C=C/1C [Rapamycin],19.1%
